Inconclusive results are not listed. Entries that show only a call come without a potency. Active and inactive are the calls of the source. The call rests on the fitted dose curve; in most records, active means well fitted curve in the direction sought with a large enough effect; inconclusive means small, poorly fitted or top-dose-only effect, or another doubt; inactive means no such curve, though single readings can be large; an effect the other way counts as inactive or inconclusive.
experiment: Primary qHTS for inhibitors of nuclear receptor binding SET domain protein 2 (NSD2) in an isogenic RCH-ACV NSD2 p.E1099K mutant (9B) (AID 1645876); details: RCH-ACV NSD2 E1099K (9B) viability, CellTiter-Glo, 72 h; series mostly up to 44.9 µM
Further: nearly all actives have a fitted effect of over 70% in size.
Potency means the concentration at half of the fitted maximal effect.

SMILES	Potency	activity change, negative = viability loss
CCOC(=O)c1ccc(O)c(O)c1	9.44 µM (active)	–
CN1[C@@H]2CC[C@H]1CC(NC(=O)n1c(=O)[nH]c3ccccc31)C2 (stereo not given in full)	inactive	–
CN1CCCN=C1/C=C/c1cccs1	inactive	–
O=C(NO)c1ccccc1	36.6 µM (active)	–
Cn1c(=O)c2c(ncn2CC(=O)O)n(C)c1=O	inactive	–
CSCC[C@H](NC(=O)[C@H](Cc1c[nH]c2ccccc12)NC(=O)CCNC(=O)OC(C)(C)C)C(=O)N[C@@H](CC(=O)O)C(=O)N[C@@H](Cc1ccccc1)C(N)=O	inactive	–
Oc1ccccc1	inactive	–
COc1ccc(CCC(C)=O)cc1	inactive	–
Cc1cccc(C)c1NC(=O)c1cc(S(N)(=O)=O)c(Cl)cc1O	inactive	–
COc1ccccc1OCC1CNC(=O)O1 (stereo not given)	inactive	–
Nc1nnnn1-c1ccccc1	inactive	–
CCOC(=O)c1ccc(NC(=O)CN2CCCCC2)cc1	inactive	–
CO[C@@]1(NC(=O)CSC[C@@H](N)C(=O)O)C(=O)N2C(C(=O)O)=C(CSc3nnnn3C)CS[C@@H]21	inactive	–
O=C(Oc1ccccc1)c1cccc(C(=O)Oc2ccccc2)c1	inactive	–
O=C1CCCc2c(O)cccc21	inactive	–
Brc1ccccc1-c1ccccc1	inactive	–
Cc1ncc([N+](=O)[O-])n1C	inactive	–
O=C1NC(c2cccc([N+](=O)[O-])c2)=CCN1c1ccccc1O	inactive	–
Cc1c(N)cccc1C(F)(F)F	inactive	–
C/C(=C1\CCOC(=O)S1)N(C=O)Cc1cnc(C)nc1N	inactive	–

SMILES	Potency	activity change, negative = viability loss
Cc1nc(C2CCCCC2)c(-c2ccc(S(N)(=O)=O)c(F)c2)o1	11.9 µM (active)	–
CCOC(=O)NNc1nncc2ccccc12	inactive	–
CCCc1ccc(OCC(=O)N2CCN(C(=O)COc3ccc(CCC)cc3OC)CC2)c(OC)c1	inactive	–
Fc1ccc(C(c2ccc(F)cc2)N2CCNCC2)cc1	inactive	–
CCOC(=O)Oc1ccc(CCNC(=O)[C@H](CCSC)NC(C)=O)cc1OC(=O)OCC	inactive	–
OCc1cccnc1	inactive	–
CC(=O)Nc1c(I)c(NC(C)=O)c(I)c(C(=O)O)c1I	inactive	–
N[C@@H](Cn1ccc(=O)c(O)c1)C(=O)O	–	-1.02% [at 4.96 µM] (inactive)
COc1cc(C(=O)NC2CCCNC2)cc(OC)c1OC (stereo not given)	inactive	–
O=C1Nc2ccccc2C1(c1ccc(O)cc1)c1ccc(O)cc1	21.1 µM (active)	–
C/C=C(/C(=C/C)c1ccc(OC(C)=O)cc1)c1ccc(OC(C)=O)cc1	5.31 µM (active)	–
C1=CC2C3C=CC(C3)C2C1 (stereo not given)	inactive	–
CCCCCCCCCCCCCCCC[n+]1ccccc1	0.376 µM (active)	–
CN1CCN(N)CC1	inactive	–
O=C(O)C1CCC1	inactive	–
Cc1cc(O)c(C)c(C)c1O	inactive	–
CC[C@@]1(O)C(=O)OCc2c1cc1n(c2=O)Cc2c-1nc1ccccc1c2/C=N/OC(C)(C)C	inactive	–
O=C1CC2(CCCC2)CC(=O)N1CCNCC1COc2ccccc2O1 (stereo not given)	inactive	–
CC(C(O)c1ccccc1)N(C)CCOC(c1ccccc1)c1ccccc1 (stereo not given)	16.3 µM (active)	–
CCCCCCCCCCCC[N+](C)(C)Cc1ccccc1	0.473 µM (active)	–

experiment: Primary qHTS for inhibitors of nuclear receptor binding SET domain protein 2 (NSD2) in an RCH-ACV wild type WT cells (2C) (AID 1645877); details: RCH-ACV (leukaemia line) NSD2 WT (2C) viability, CellTiter-Glo, 72 h; series mostly up to 44.9 µM

SMILES	Potency	activity change, negative = cell killing
CCOC(=O)c1ccc(O)c(O)c1	13.3 µM (active)	–
CN1[C@@H]2CC[C@H]1CC(NC(=O)n1c(=O)[nH]c3ccccc31)C2 (stereo not given in full)	inactive	–
CN1CCCN=C1/C=C/c1cccs1	inactive	–
O=C(NO)c1ccccc1	25.9 µM (active)	–
Cn1c(=O)c2c(ncn2CC(=O)O)n(C)c1=O	inactive	–
CSCC[C@H](NC(=O)[C@H](Cc1c[nH]c2ccccc12)NC(=O)CCNC(=O)OC(C)(C)C)C(=O)N[C@@H](CC(=O)O)C(=O)N[C@@H](Cc1ccccc1)C(N)=O	inactive	–
Oc1ccccc1	inactive	–
COc1ccc(CCC(C)=O)cc1	inactive	–
Cc1cccc(C)c1NC(=O)c1cc(S(N)(=O)=O)c(Cl)cc1O	inactive	–
COc1ccccc1OCC1CNC(=O)O1 (stereo not given)	inactive	–
Nc1nnnn1-c1ccccc1	inactive	–
CCOC(=O)c1ccc(NC(=O)CN2CCCCC2)cc1	inactive	–
CO[C@@]1(NC(=O)CSC[C@@H](N)C(=O)O)C(=O)N2C(C(=O)O)=C(CSc3nnnn3C)CS[C@@H]21	inactive	–
O=C(Oc1ccccc1)c1cccc(C(=O)Oc2ccccc2)c1	inactive	–
O=C1CCCc2c(O)cccc21	inactive	–
Brc1ccccc1-c1ccccc1	inactive	–
Cc1ncc([N+](=O)[O-])n1C	inactive	–
O=C1NC(c2cccc([N+](=O)[O-])c2)=CCN1c1ccccc1O	inactive	–
Cc1c(N)cccc1C(F)(F)F	inactive	–
C/C(=C1\CCOC(=O)S1)N(C=O)Cc1cnc(C)nc1N	inactive	–

SMILES	Potency	activity change, negative = cell killing
Cc1nc(C2CCCCC2)c(-c2ccc(S(N)(=O)=O)c(F)c2)o1	13.3 µM (active)	–
CCOC(=O)NNc1nncc2ccccc12	inactive	–
CCCc1ccc(OCC(=O)N2CCN(C(=O)COc3ccc(CCC)cc3OC)CC2)c(OC)c1	inactive	–
Fc1ccc(C(c2ccc(F)cc2)N2CCNCC2)cc1	inactive	–
CCOC(=O)Oc1ccc(CCNC(=O)[C@H](CCSC)NC(C)=O)cc1OC(=O)OCC	inactive	–
OCc1cccnc1	inactive	–
CC(=O)Nc1c(I)c(NC(C)=O)c(I)c(C(=O)O)c1I	inactive	–
N[C@@H](Cn1ccc(=O)c(O)c1)C(=O)O	–	-0.615% [at 4.96 µM] (inactive)
COc1cc(C(=O)NC2CCCNC2)cc(OC)c1OC (stereo not given)	inactive	–
O=C1Nc2ccccc2C1(c1ccc(O)cc1)c1ccc(O)cc1	16.8 µM (active)	–
C/C=C(/C(=C/C)c1ccc(OC(C)=O)cc1)c1ccc(OC(C)=O)cc1	3.76 µM (active)	–
C1=CC2C3C=CC(C3)C2C1 (stereo not given)	inactive	–
CCCCCCCCCCCCCCCC[n+]1ccccc1	0.335 µM (active)	–
CN1CCN(N)CC1	inactive	–
O=C(O)C1CCC1	inactive	–
Cc1cc(O)c(C)c(C)c1O	inactive	–
CC[C@@]1(O)C(=O)OCc2c1cc1n(c2=O)Cc2c-1nc1ccccc1c2/C=N/OC(C)(C)C	inactive	–
O=C1CC2(CCCC2)CC(=O)N1CCNCC1COc2ccccc2O1 (stereo not given)	inactive	–
CC(C(O)c1ccccc1)N(C)CCOC(c1ccccc1)c1ccccc1 (stereo not given)	16.3 µM (active)	–
CCCCCCCCCCCC[N+](C)(C)Cc1ccccc1	0.473 µM (active)	–

— PubChem BioAssay (NCATS)
